Mdm2-MdmX inh = inhibitors of human Mdm2/MdmX interaction | O15151+Q00987 | SaOS-2 split-luciferase Mdm2/MdmX complementation, luminescence | inhibition, % at 8 µM | 330,000 tested, 3% active | AID 485346;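 active means inhibition of at least 50% at 8 µM in the primary screen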
ABHD5 PLIN5 PPI = blocks binding of human ABHD5 to perilipin-5. Q00G26+Q8WTS1. inhibition, % at 4 µM. 360,000 tested, 0.78% active. Split G. princeps luciferase complementation, luminescence, 4 h;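 active means inhibition above the mean inhibition across every tested compound plus 3 SD, cut at about 22% in these data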;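 further: 0% = DMSO only wells and the 100% control is not disclosed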
Peg3 promoter = reduces Peg3 promoter-driven luciferase expression in HeLa. 360,000 tested, 1.7% active. HeLa PEG-Prom luciferase reporter, luminescence, overnight. inhibition, % at 20 µM. AID 588405;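 active means inhibition of at least 50% at 20 µM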
HIF-2a inh = HIF-2a inhibition. 786-0 RCC cells HIF-2a reporter, luciferase luminescence, overnight. inhibition, % at 18.8 µM. 360,000 tested, 0.72% active;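 active means inhibition of the luminescence signal of 40% or more relative to plate controls, in a single-dose primary screen at 18.75 µM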
KKLEB tox = reduces viability of KKLEB cystic fibrosis airway cells; KKLEB CF airway cells viability, ATPlite luminescence, overnight; active compounds read low; cells stimulated with P. aeruginosa culture filtrate; activity change (cytotoxicity), % at 5 µM; 360,000 tested, 0.36% active;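 active means corrected activity change at or below -50% at 5 µM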
CF NFkB inh = cystic fibrosis NF-kB activation inhibition; KKLEB NF-kB-GFP reporter, PAF-induced, GFP fluorescence overnight; 360,000 tested, 0.86% active; inhibition, % at 5 µM; AID 588850;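 active means at least 50% inhibition at 5 µM, scaled per plate between neutral and stimulator controls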;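 further: PAF is a Pseudomonas aeruginosa culture filtrate used as stimulus; plate controls were PAF-stimulated DMSO wells for no effect and unstimulated DMSO wells for full effect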
* = called active by the depositor; / = no result given. A selection: hits, their analogues and other compounds. The true share with any hit is near 4.6%.

SMILES | Mdm2-MdmX inh | ABHD5 PLIN5 PPI | Peg3 promoter | HIF-2a inh | KKLEB tox | CF NFkB inh
CC(C)(C)n1cn[nH]c1=S | -2 | 3 | 3 | 15 | -5 | -17
Cc1ccc2c(c1)sc(=NC(=O)c1cccs1)n2C | 10 | 13 | -25 | -6 | -66* | -34
COc1ccc(CSC(=N)N)cc1[N+](=O)[O-] | 0 | -6 | 2 | 9 | 2 | -5
CCOC(=O)N1Cc2cc3ccccc3nc2C1 | / | -5 | -240 | -187 | 16 | -30
CC(C)=CC(O)C/C(C)=C/COc1ccc2ccc(=O)oc2c1 (stereo not drawn) | 16 | -6 | 94* | -2 | 7 | 14
CC(C)CC(=O)/C=C/n1c(=S)oc2ccccc21 | / | 3 | 107* | 91* | -77* | 92*
O=[N+]([O-])c1cccc(C2=NC(c3ccccc3)CO2)c1 (stereo not drawn) | 31 | 9 | -114 | -132 | 5 | -30
CCOc1ccc(N=Nc2cc(C(C)C)ccc2O)cc1 | -16 | -7 | -74 | -82 | -1 | -6
CCCCc1ccc(NC(=O)N2CCN(c3cc(C)nc4ccccc34)CC2)c(C)c1 | 50 | 8 | 60* | 15 | -5 | 15
COc1ccc(NC(=O)COC(=O)CC2CC3CCC2C3)c([N+](=O)[O-])c1 (stereo not drawn) | 18 | 0 | 13 | -2 | 6 | -18
O=c1[nH][nH]c2c1[C@@H](c1ccc(F)cc1)O[C@H](CCOCc1ccccc1)C2 | / | 11 | / | 8 | / | /
CCOC(=O)/C(=C\c1ccc(OC(F)F)cc1)C1=Nn2c(nnc2-c2ccc(Cl)cc2)SC1 | / | 20 | 103* | 97* | -90* | 88*
CCCc1ccc(C(O)c2ncc(-c3ccc(OC)cc3)[nH]2)cc1 (stereo not drawn) | / | -3 | 12 | -4 | -15 | 3
Cc1cn([C@H]2C[C@H](O)[C@@H](CNCC3=Cc4cc(O)ccc4OC3)O2)c(=O)[nH]c1=O | / | 6 | 4 | -3 | -10 | 19
C/C(=N\Nc1ncc(Cl)cc1Cl)c1ccccn1 | / | -1 | 71* | 7 | -59* | 23
Cc1cc(O)c(C(=O)/C=C/c2ccccc2)c(=O)o1 | 9 | 2 | -48 | -32 | 2 | -3
Cc1ccc(-c2nnc(NCc3nc4ccccc4[nH]3)c3ccccc23)cc1S(=O)(=O)N1CCOCC1 | 11 | 13 | 65* | -9 | -15 | -16
Cc1cccc(S(=O)(=O)NC(=O)C2(C)CCN2C(=O)Cc2ccccc2)c1 (stereo not drawn) | / | -2 | 9 | 15 | 11 | -42
CCOC(=O)c1c(C)n(-c2ccc(C)cc2)c2ccc(OCC(O)CN3CCN(C)CC3)cc12 (stereo not drawn) | / | 22* | 78* | 13 | -8 | 4
COc1ccc(-c2csc(N(Cc3ccccc3)C(=O)COc3ccc(Cl)cc3)n2)cc1 | 28 | 2 | 70* | 8 | -26 | 20
O=[N+]([O-])c1ccc(N=Nc2c(Cl)cc(O)cc2Cl)cc1 | / | 3 | 72* | -196 | -70* | 56*
COc1cccc(OCCCn2cc(/C=C3/C(=N)N4C=C(C)SC4=NC3=O)c3ccccc32)c1 | 48 | 2 | 35 | -22 | -23 | 4
CCOc1cc(/C=C/C(=O)c2ccc(C)cc2)ccc1OCC(=O)N(C)C | 19 | 7 | 49 | 23 | -54* | 24
COc1ccc(N/C=C/C(=O)c2ccccc2)cc1 | -187 | -7 | -36 | -55 | -54* | -18
CN(Cc1ccccc1)C(=O)c1ccc(Nc2nc(C(N)Cc3ccc(C(F)(F)F)cc3)cs2)nc1 (stereo not drawn) | / | 6 | 95* | -5 | -20 | 29
SMILES | Mdm2-MdmX inh | ABHD5 PLIN5 PPI | Peg3 promoter | HIF-2a inh | KKLEB tox | CF NFkB inh
O=C(O)c1cccc(-n2c(/C=C/c3ccccc3)nc3ccccc3c2=O)c1 | 37 | -4 | 3 | 25 | 12 | -20
Cc1ccc(-n2ncc3c2CC(C)(C)CC3NC(=O)CCN2CCCO2)cc1 (stereo not drawn) | 19 | 14 | 50* | 7 | 11 | -19
CC1CCCN(C(=O)CCS(=O)(=O)c2ccc3c(c2)NC(=O)C(C)S3)C1 (stereo not drawn) | 21 | -4 | -3 | 7 | 2 | 14
CCOc1ccc2c(c1)-c1c(ssc1=S)C(C)(C)N2C(=O)c1ccco1 | 35 | -4 | 31 | 17 | -12 | 53*
CCOC(=O)C1=NNC(C(=O)c2ccccc2)C1c1ccc(Cl)cc1 (stereo not drawn) | 3 | -7 | 6 | 6 | 2 | 4
CCOC(=O)C1=C(Cc2ccc(Cl)cc2)C(=O)c2ccccc2C1=O | 22 | 42* | 50* | -112 | -4 | 6
Cc1cc(OC(=O)c2c(C)cc(OC(=O)c3c(C)cc(O)cc3O)cc2O)cc(O)c1C(=O)O | 21 | -5 | -1 | 16 | 3 | -4
C/C(=N\NC(=O)c1ccccc1NC(=O)c1ccc(Cl)cc1)c1ccncc1 | -117 | -6 | 64* | 38 | -17 | 7
O=C(NCCc1cccnc1)C1CCC(=O)N(CCc2cccc(F)c2)C1 (stereo not drawn) | 18 | 22* | 5 | 5 | 9 | -11
CN1C=C/C(=C\c2cc[n+](C)c3ccccc23)c2ccccc21 | / | -10 | 11 | -13 | -29 | 56*
CC1CC2c3cccc(C(=O)O)c3C(=O)N2c2ccc(Cl)cc21 (stereo not drawn) | 15 | 2 | -1 | 11 | 11 | -8
COc1ccccc1N1CCN(S(=O)(=O)c2ccc(-n3cnnn3)cc2)CC1 | 11 | -11 | 6 | 14 | -15 | 6
CCOc1ccccc1NC(=O)COC(=O)c1c[nH]c2ccccc12 | 48 | -12 | 21 | 35 | -29 | 33
O=[N+]([O-])c1ccc2nc(NN=Cc3ccc(O)cc3)sc2c1 | / | 4 | 72* | -193 | -6 | 34
COc1ccc(NS(=O)(=O)c2cn(C)cn2)cc1OC | -16 | -8 | 9 | 8 | -8 | -6
CC1CC2C(C(O)CC3(C)C2CCC3(O)C(=O)CO)C2(C)C=CC(=O)C=C12 (stereo not drawn) | / | 2 | -22 | 17 | 11 | 76*
C[C@H](CO)N1C[C@H](C)[C@@H](CN(C)C(=O)OCc2ccccc2)OCc2cn(nn2)CCCC1=O | / | -8 | -12 | 14 | 2 | 6
CCOC(=O)c1ccc(N2C(=O)c3n[nH]c(-c4ccco4)c3C2c2ccc([N+](=O)[O-])cc2)cc1 (stereo not drawn) | 43 | 16 | 60* | 20 | -5 | -10
